An excerpt weighted towards active compounds, which were near 0.5% of everything screened.
E coli growth-1 = E. coli V3065 growth inhibition, primary screen, counter-screen for AddAB inhibitor project, absorbance, OD600; AID 449728, 2010; 18 h; inhibition, % at 11.9 µM; 0.27% of 330,000 active;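 active means inhibition above the campaign's mean inhibition across all tested compounds plus 3 SD, cut at about 9.9% in these data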;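 further: uninfected addAB+ strain grown without phage in ampicillin broth; 0% = DMSO wells and 100% = ciprofloxacin 0.95 µg/ml wells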
phage Ecoli inh = growth loss of phage-infected E. coli, primary screen, RecBCD inhibitor project, absorbance, with phage, HTS. inhibition, % at 11.9 µM. 0.26% of 360,000 active; in the data active means inhibition above about 11%
Tat transport = E. coli Tat export inhibitors, primary screen, MC4100, TorA-mCherry reporter, fluorescence, single point; inhibition, % at 10 µM; 0.036% of 340,000 active; AID 488895, 2010;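 active means mean replicate inhibition at least 50% and at least half of replicates individually reaching 50%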;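 further: exported cargo escapes ClpAP degradation while cytoplasmic cargo is degraded and loses fluorescence; 0% = median of neutral control wells and 100% = median of NaSCN control wells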
E coli growth-2 = E. coli growth inhibition, primary screen, OD600; Escherichia coli growth, 23 h; active compounds read low; OD600 absorbance (concentration not given with the values); 0.21% of 330,000 active;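 active means OD600 absorbance below the run mean of sample wells minus 3.6 SD, in any replicate, cut at about 0.56 in these data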
AddAB inh = growth inhibition of E. coli expressing H. pylori AddAB, primary screen, AddAB inhibitor project, absorbance | 0.29% of 330,000 active | inhibition, % at 11.9 µM | AID 435030, 2010; in the data active means inhibition above about 12%;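 further: 0% = vehicle wells of infected cells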
AddAB conf = growth loss of phage-infected E. coli expressing H. pylori AddAB, confirmation, AddAB inhibitor project, absorbance, E. coli V3065, T4 phage, triplicate. shares compounds with AddAB inh. OD; T4 phage with gene 2 nonsense mutations. inhibition, % at 11.9 µM. 64% of 880 active;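 active means mean inhibition above a set limit taken from the earlier primary screen, cut at about 13% in these data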;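 further: higher means less bacterial growth since AddAB block lets phage replicate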
RecBCD counter = growth loss of RecBCD+ E. coli with mutant T4 phage, counter-screen for AddAB inhibitor project, absorbance, V66 E. coli. shares compounds with AddAB inh. OD growth. inhibition, % at 11.9 µM. 73% of 880 active. AID 488955, 2010;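 active means mean inhibition above the mean of solvent-only control wells plus 3 SD, cut at about 4% in these data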;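 further: optical density read after an 18 h incubation at 37 °C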
bact viab count = bacterial viability inhibition counter-screen, confirmation, counter-screen for AddAB inhibitor project, absorbance; AID 488956, 2010; shares compounds with AddAB inh; absorbance (AddAB counterscreen); inhibition, % at 11.9 µM; 35% of 880 active; in the data active means inhibition above about 25%
RecBCD conf = growth loss of phage-infected RecBCD+ E. coli, confirmation, RecBCD inhibitor project, absorbance, E. coli V66, T4 gene 2 phage. E. coli V66 + T4 2- phage, growth OD. shares compounds with phage Ecoli inh. inhibition, % at 11.9 µM. 45% of 890 active;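 active means mean inhibition over triplicates exceeding the hit threshold derived in the original primary screen, cut at about 11% in these data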
Ecoli viability = E. coli viability inhibition, counter-screen for RecBCD inhibitor project, absorbance, high throughput; shares compounds with phage Ecoli inh; absorbance (OD) growth; inhibition, % at 11.9 µM; 29% of 890 active; AID 651983, 2013; in the data active means inhibition above about 20%;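 further: E. coli strain V66 grown with compound alone and no phage infection; 0% = bacteria with DMSO vehicle only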
AddAB phage OD = growth loss of phage-infected AddAB-carrying E. coli, confirmation, counter-screen for RecBCD inhibitor project, absorbance, E. coli V3065, T4 phage; AID 651984, 2013; E. coli expressing H. pylori AddAB + T4 phage, OD growth; gene 2 mutant T4, recBCD-deleted host; shares compounds with phage Ecoli inh; inhibition, % at 11.9 µM; 45% of 890 active;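 active means mean inhibition above the solvent-only control wells' mean plus 3 SD, cut at about 22% in these data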;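 further: higher means less bacterial growth from phage killing when AddAB is blocked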
Active calls of the source: *; . = no result shown.

SMILES	E coli growth-1	phage Ecoli inh	Tat transport	E coli growth-2	AddAB inh	AddAB conf	RecBCD counter	bact viab count	RecBCD conf	Ecoli viability	AddAB phage OD
CCC(=O)c1cn(CC(=O)Nc2ccc(OC)cc2)c2ccccc12	14.0*	11.3*	-9.5	.	13.2*	12.1	11.3*	8.8	2.5	5.5	5.0
COc1ccc(C2CC(=O)C=C(c3ccccc3-c3ccccc3)C2)cc1 (stereo not drawn)	.	.	.	0.72	.	.	.	.	.	.	.
C=CCOC(=O)C1=CC(c2cn(C(C)=O)c3ccccc23)CC(OCCCCO)O1 (stereo not drawn)	.	.	.	0.68	.	.	.	.	.	.	.
CC(=O)c1ccc(NC(=S)NC(NC(=O)c2ccco2)C(Cl)(Cl)Cl)cc1 (stereo not drawn)	18.7*	17.5*	-11.8	0.641	20.9*	16.2*	15.0*	13.9	8.2	12.7	10.5
C=C1c2cccc(O)c2C(=O)C2C(=O)[C@]3(O)C(=O)C(C(N)=O)C(=O)[C@@H](N(C)C)[C@@H]3[C@@H](O)[C@H]12 (stereo partly drawn)	102.0*	99.1*	145.0*	.	99.8*	101.2*	100.5*	99.2*	103.0*	104.6*	103.8*
[O-][n+]1c2ccccc2[n+]([O-])c2cc(O)ccc21	40.1*	11.3*	9.3	0.398*	31.5*	68.7*	9.8*	50.7*	11.1*	11.2	55.0*
CC1=NNC(=O)C1CCC(=O)NN=Cc1ccc(Cl)cc1 (stereo not drawn)	.	.	.	0.681	.	.	.	.	.	.	.
Nc1nc(N)c2cc(Sc3ccc4ccccc4c3)ccc2n1	102.0*	63.4*	.	0.0785*	98.0*	97.6*	72.4*	94.2*	69.9*	64.8*	95.4*
O=C(NOCc1ccccc1)OCc1ccccc1	.	2.6	0.7	0.675	.	.	.	.	.	.	.
COc1ccc(-c2oc3c(OC)c(OC)c(OC)c(O)c3c(=O)c2OC)cc1OC	7.5	11.6*	3.4	0.704	13.4*	8.5	4.1*	5.9	3.8	5.7	5.0
CC(C)N1CCN(c2ccc(OCC3CO[C@](Cn4cncn4)(c4ccc(Cl)cc4Cl)O3)cc2)CC1 (stereo partly drawn)	.	.	.	0.667	.	.	.	.	.	.	.
CCOC(=O)C1=C(C)N=c2sc(=C3C(=O)Nc4ccccc43)c(=O)n2C1c1ccc(C)cc1 (stereo not drawn)	.	.	.	0.748	.	.	.	.	.	.	.
COc1cccc(-n2c(SCc3cc(=O)oc4cc(O)c(O)cc34)nc3ccccc3c2=O)c1	16.1*	17.8*	5.7	0.691	21.0*	13.1*	15.2*	16.8	5.0	6.7	8.5
CCOC(=O)C1C2COc3ccccc3C2N2C(=O)N(c3cccc(C)c3)C(=O)[C@]12C (stereo partly drawn)	.	.	.	0.626	.	.	.	.	.	.	.
CC[C@H]1OC(=O)[C@H](C)[C@@H](O[C@H]2C[C@@](C)(OC)[C@@H](O)[C@H](C)O2)[C@H](C)[C@@H](O[C@@H]2O[C@H](C)C[C@H](N(C)C)[C@H]2O)[C@](C)(O)C[C@@H](C)CN(C)[C@H](C)[C@@H](O)[C@]1(C)O	100.9*	100.8*	121.2*	.	99.8*	99.2*	100.7*	102.1*	102.7*	104.2*	103.8*
O=C(NN=Cc1cc2c(c([N+](=O)[O-])c1)OCO2)c1ccncc1	.	.	.	0.668	.	.	.	.	.	.	.
CCOC(=O)C1C2COc3ccc(OC)cc3C2N2C(=O)CN(Cc3ccco3)C(=O)[C@@]12C (stereo partly drawn)	.	.	.	0.68	.	.	.	.	.	.	.
CC(=NNC(=O)c1cccnc1)c1ccc(-n2ccnc2)cc1	.	.	.	0.684	.	.	.	.	.	.	.
CCOC(=O)C1C2COc3ccc(C)cc3C2N2C(=O)c3cc(F)c(F)cc3NC(=O)[C@@]12C (stereo partly drawn)	.	.	.	0.715	.	.	.	.	.	.	.
CN1CCN(C(c2ccccn2)c2cc(Cl)c3cccnc3c2O)CC1 (stereo not drawn)	-0.8	7.6	-7.5	0.621	5.3	.	.	.	.	.	.
N#CCC(Cc1ccccc1)N1CCN(CCc2ccccc2)CCC1=O (stereo not drawn)	.	.	.	0.669	.	.	.	.	.	.	.
CC(=NNC(=O)c1ccccc1Cl)c1ccccn1	.	.	.	0.627	.	.	.	.	.	.	.
Cn1cccc1-c1cc(C(=O)NN=Cc2ccc(F)cc2)[nH]n1	.	.	.	0.599	.	.	.	.	.	.	.
CCOc1ccc(/C=C\C(C)=NO)cc1	.	.	.	0.65	.	.	.	.	.	.	.
CC(=NNC(=O)CC1N=C(Cc2ccccc2)NNC1=O)c1ccccc1 (stereo not drawn)	.	.	.	0.735	.	.	.	.	.	.	.
SMILES	E coli growth-1	phage Ecoli inh	Tat transport	E coli growth-2	AddAB inh	AddAB conf	RecBCD counter	bact viab count	RecBCD conf	Ecoli viability	AddAB phage OD
O=C(C1=CC(c2coc3ccccc3c2=O)CC(OCc2ccc(CO)cc2)O1)N1CCOCC1 (stereo not drawn)	.	.	.	0.657	.	.	.	.	.	.	.
CCCCC(=O)NC(c1ccccc1Cl)c1ccc2cccnc2c1O (stereo not drawn)	27.7*	21.4*	-0.9	.	18.7*	22.3*	19.4*	18.8	14.5*	18.0	24.0*
COc1ccc(NS(=O)(=O)c2ccc(N)cc2)nn1	5.0	.	.	.	8.9	.	.	.	.	.	.
O=c1cc2oc3cc(O)c(O)cc3c(-c3ccccc3[N+](=O)[O-])c-2cc1O	12.5*	11.2*	-0.3	0.784	12.6*	9.5	11.6*	3.6	7.3	7.6	8.9
COc1ccc(N2CCN(C(=NS(=O)(=O)c3ccccc3)Nc3nc(C)cc(C)n3)CC2)cc1	.	.	.	0.728	.	.	.	.	.	.	.
O=C(OCc1nnc(-c2ccccc2)o1)c1ccc([N+](=O)[O-])o1	2.7	6.1	-2.0	0.659	1.4	.	.	.	.	.	.
COc1ccc(/C=C2\SC(=S)N(CCCC(=O)NNC(=O)c3ccccc3O)C2=O)cc1	0.4	6.1	2.8	.	4.8	.	.	.	.	.	.
Nc1nc(F)nc2c1ncn2[C@@H]1O[C@H](CO)[C@@H](O)[C@H]1O	74.5*	68.2*	-1.1	.	75.2*	73.6*	64.0*	76.8*	70.2*	63.1*	77.8*
O=C(NC(CO)C(O)c1ccc([N+](=O)[O-])cc1)C(Cl)Cl (stereo not drawn)	85.4*	72.5*	-3.1	0.0605*	78.6*	86.5*	83.6*	86.0*	79.4*	78.8*	73.7*
Oc1cccc(C(Nc2nccs2)c2ccc3cccnc3c2O)c1 (stereo not drawn)	16.0*	15.6*	-9.1	0.643	18.3*	19.2*	17.0*	16.3	8.6	9.2	16.1

Source: PubChem (several laboratories)
